From PubChem BioAssay
KAT2A inh: inhibitors of human GCN5L2 histone acetyltransferase; Q92830; GCN5L2 HAT assay, ThioGlo1 CoA-SH fluorescence; Potency, µM (series often up to 58.9 µM), hits mostly inhibitors; actives 0.21% (n = 390,000); AID 504327
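qHTS, 1536-well. 20nM enzyme, pH 7.5 HEPES/EDTA/Tween-20 buffer; 15 min compound preinc., RT. Start: 75uM H3(1-25), 70uM AcCoA, 50uM ThioGlo1. Read Ex340/Em540 at t=0 (autofluorescence flag) and t=20 min.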
TDP1 inh: blocks human tyrosyl-DNA phosphodiesterase 1 | actives 0.28% (n = 350,000) | Q9NUW8 | recombinant TDP1, AlphaScreen DNA substrate cleavage | AID 485290 | Potency, µM (titrated, usually from 130 µM), most hits filed as inhibitors; also: nearly all actives have a fitted effect of over 40% in size
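Compounds were preincubated with Tdp1 (1 nM final) for 15 min at room temperature before substrate (15 nM final) started a 5 min reaction; beads (10 ug/ml final) were then added for 10 min before AlphaScreen detection.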
BLM helicase inh: inhibitors of human Bloom syndrome helicase BLM | AID 2528 | Potency, µM (series often up to 56.1 µM), usual class: inhibitors | recombinant BLM DNA unwinding, fluorescence dequenching | actives 0.2% (n = 350,000) | P54132; also: nearly all actives have a fitted effect of over 35% in size
RGS4 inh: blocks human RGS4-accelerated GTP hydrolysis. Transcreener GDP fluorescence polarization, RGS4-accelerated GTP hydrolysis. Potency, µM (doses to about 114 µM), hits mostly inhibitors. actives 0.039% (n = 390,000). AID 504845; also: nearly all actives have a fitted effect of over 75% in size
Target sequence (P49798 whole entry, looked up): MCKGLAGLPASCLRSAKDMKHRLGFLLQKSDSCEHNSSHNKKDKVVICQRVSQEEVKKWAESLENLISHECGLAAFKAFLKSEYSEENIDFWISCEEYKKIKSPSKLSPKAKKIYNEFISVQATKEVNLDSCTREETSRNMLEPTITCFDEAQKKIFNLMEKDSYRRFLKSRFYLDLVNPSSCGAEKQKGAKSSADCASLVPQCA
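MLSMR compounds (23 nl, pin-transferred) preincubated 10 min at room temperature with a 500nM (2x) first reagent, then RGS4 at 900nM (2x) plus Transcreener GDP mix added; fluorescence polarization (620/688 nm) read before and after 90 min at 30 °C.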
RECQ1 helicase: blocks DNA unwinding by human RECQ1 | AID 2549 | P46063 | Potency, µM (titrated, usually from 57.3 µM), actives largely listed as inhibitors | RECQ1 DNA unwinding, red fluorescence kinetic read | actives 0.54% (n = 240,000); also: nearly all actives have a fitted effect of over 30% in size
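50 nM RECQ1T1 preincubated 15 min with compound in Tris pH 8.0 buffer with MgCl2, DTT, Tween-20 and 2.5 ug/ml poly(dI-dC); started with 200 nM TAMRA/BHQ-2 forked duplex and 2 mM ATP. Unwinding read as fluorescence (525/598 nm), two reads 2 h apart.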
APE1 inh-1: APE1 (human) endonuclease inhibition; recombinant APE1, TAMRA/BHQ-2 abasic DNA cleavage fluorescence; Potency, µM (doses to about 65.8 µM), most hits filed as inhibitors; P27695; actives 0.35% (n = 350,000); also: nearly all actives have a fitted effect of over 55% in size
Target sequence (P27695 whole entry, looked up): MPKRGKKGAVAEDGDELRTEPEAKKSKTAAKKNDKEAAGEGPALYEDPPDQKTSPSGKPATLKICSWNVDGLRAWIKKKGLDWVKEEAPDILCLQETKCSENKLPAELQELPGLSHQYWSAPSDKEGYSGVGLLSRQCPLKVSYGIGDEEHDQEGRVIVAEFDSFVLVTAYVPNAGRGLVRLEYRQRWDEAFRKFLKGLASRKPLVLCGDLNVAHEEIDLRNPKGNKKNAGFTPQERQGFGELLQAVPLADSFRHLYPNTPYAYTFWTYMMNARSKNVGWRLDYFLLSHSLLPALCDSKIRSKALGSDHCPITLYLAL
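Readout is kinetic fluorescence (ex 525, em 598 nm) from cleavage of 50 nM TAMRA/BHQ-2 THF abasic duplex by 0.75 nM APE1, compound added 15 min beforehand at RT.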
APE1 dye cs: counter-screen for APE1 inhibitors: DNA dye displacement | shares compounds with APE1 inh-1 | DNA fluorescent dye displacement counterscreen, fluorescence | Potency, µM (series often up to 28.5 µM), most hits filed as inhibitors | actives 7% (n = 480) | AID 2564;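 also: loss of thiazole orange fluorescence as the dye is displaced from duplex DNA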
EndoIV counter: counter-screen for APE1 inhibitors: inhibitors of E. coli endonuclease IV. actives 4% (n = 560). E. coli Endo IV, fluorogenic AP-site DNA cleavage. shares compounds with APE1 inh-1. Potency, µM (highest dose often 27.1 µM), hits mostly inhibitors. AID 2565
APE1 inh-2: APE1 (human) endonuclease inhibition, confirmation | shares compounds with APE1 inh-1 | purified APE1, fluorogenic abasic-site DNA cleavage | Potency, µM (series often up to 57.1 µM), hits mostly inhibitors | actives 44% (n = 750) | AID 2572; also: nearly all actives have a fitted effect of over 30% in size
APE1 FP inh: APE1 (human) DNA binding inhibition, fluorescence polarization; shares compounds with APE1 inh-1; APE1 binding to TAMRA-labelled double-stranded DNA, fluorescence polarization displacement; Potency, µM (top dose mostly 28.5 µM), most hits filed as inhibitors; actives 7% (n = 480); AID 2573
Hits are given with their value; [ ] = remark or other dose. Only some compounds are listed: those with a hit (about 0.87% of all), similar ones and a draw of the others. Calls follow the shape of the dose curve; as a rule, active = well fitted curve in the direction sought with a large enough effect; inconclusive = small, poorly fitted or top-dose-only effect, or another doubt; inactive = no such curve, though single readings can be large; an effect the other way counts as inactive or inconclusive.

CC1(C)Oc2cc(N)c([N+](=O)[O-])cc2O1 was read as KAT2A inh inactive, TDP1 inh inactive, BLM helicase inh inactive, RGS4 inh inactive, RECQ1 helicase inactive, APE1 inh-1 32µM, APE1 dye cs inactive, EndoIV counter inactive, APE1 inh-2 inactive and APE1 FP inh inactive.
`COc1ccc(-c2ccc(SCC(=O)Nc3nccs3)nn2)cc1OC` gave KAT2A inh inactive, TDP1 inh 79µM, BLM helicase inh inactive, RGS4 inh inactive, RECQ1 helicase inactive, APE1 inh-1 inactive and APE1 inh-2 40µM.
`Cc1nnc2ccc(-c3ccc(NS(=O)(=O)c4ccccc4)cc3)nn12` gave KAT2A inh inactive, TDP1 inh inactive, RGS4 inh inactive and APE1 inh-1 inactive.
Screening COc1ccc(OC)c(/C(C)=N/Nc2ccc(C(=O)O)cc2)c1 returned KAT2A inh inactive, BLM helicase inh inactive, RGS4 inh inactive, RECQ1 helicase inactive, APE1 inh-1 28µM, APE1 dye cs inactive, EndoIV counter inactive, APE1 inh-2 inconclusive and APE1 FP inh inactive.
CC1=CCc2c(cc3oc(C)cc(=O)c3c2O)OC1 was read as KAT2A inh inactive, TDP1 inh inactive, BLM helicase inh inactive, RECQ1 helicase inactive and APE1 inh-1 inactive.
Screening O=C(CSc1ccsc1[N+](=O)[O-])Nc1cccc(F)c1 returned KAT2A inh inactive, BLM helicase inh inactive, RGS4 inh inactive, RECQ1 helicase inconclusive, APE1 inh-1 inconclusive, APE1 dye cs inconclusive, EndoIV counter inactive, APE1 inh-2 14µM and APE1 FP inh inactive.
For COc1cc(/C=N/Nc2ccc(C(=O)O)cc2)ccc1O the results were KAT2A inh inactive, TDP1 inh inconclusive, BLM helicase inh inactive, RGS4 inh inactive[11.4 µM], RECQ1 helicase inactive, APE1 inh-1 14µM, APE1 dye cs inactive, EndoIV counter inactive, APE1 inh-2 14µM and APE1 FP inh inactive.
Screening O=C(CSc1nc2cc(Cl)c(Cl)cc2[nH]1)c1ccc2c(c1)OCO2 returned KAT2A inh inactive, TDP1 inh inactive, BLM helicase inh inactive, RGS4 inh inconclusive, RECQ1 helicase inactive, APE1 inh-1 inconclusive, APE1 dye cs inactive, EndoIV counter inactive, APE1 inh-2 inconclusive and APE1 FP inh inactive.
Screening COc1ccc(OC)c(/C=C2\S/C(=N/NC(=O)c3ccc4ccccc4c3)NC2=O)c1 returned KAT2A inh inactive, TDP1 inh inactive, BLM helicase inh inactive, RGS4 inh inactive, RECQ1 helicase inactive and APE1 inh-1 inactive.
`CN(C)S(=O)(=O)c1cccc(C(=O)NC(=S)N(CCC#N)Cc2cccnc2)c1` gave KAT2A inh inactive, TDP1 inh inactive, BLM helicase inh inactive, RGS4 inh inactive, RECQ1 helicase inactive and APE1 inh-1 inactive.
`Cc1nc2ccc(N=NC3=C(O)CC(C)(C)CC3=O)cc2s1` gave KAT2A inh inactive, TDP1 inh inactive, BLM helicase inh inactive, RGS4 inh inactive, RECQ1 helicase inactive and APE1 inh-1 inactive.
`COc1cccc(C2c3c(ncn(-c4ccc(F)cc4)c3=N)Oc3ccc4ccccc4c32)c1` (stereo not drawn) gave TDP1 inh inactive.
